Assay results: PubChem BioAssay AID686978 (National Center for Advancing Translational Sciences (NCATS), 2013)
In all, about 420,000 compounds went through this assay and about 64,000 (15%) were called active. Not shown: some 27% with an inconclusive outcome. The call rests on the fitted dose curve; in most records, active means well fitted inhibition curve with a large enough effect; inconclusive means small, poorly fitted or top-dose-only effect; inactive means flat fitted curve, though single readings scatter. A selection follows. Where a call stands in place of a potency, no number is given.
Potency means the concentration at half of the fitted maximal effect.

Assay: qHTS for Inhibitors of human tyrosyl-DNA phosphodiesterase 1 (TDP1): qHTS in cells in absence of CPT; further: nearly all actives have a fitted effect of over 55% in size
Conditions: DT40 Tdp1-/- hTDP1 cells, no CPT, ATP luminescence, 48 h; activity change, negative = growth inhibition: at 46.2 µM (top of the series)
How it was run: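 Seeded 400 DT40-hTDP1 cells/well (vehicle DMSO, no 20 nM CPT); pinned compounds; ≥48 hr at 37 °C; CellTiter-Glo luminescence as viability measure.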
In the case of `CCc1nnc(SCc2cccc(F)c2)nc1CC`, the Potency was “inactive”.
In the case of `CCOc1cc(C(C(=O)NCC2CCCO2)N(C(=O)Cn2nnc3ccccc32)c2cccc(OC)c2)ccc1O` (stereo not drawn), the Potency was “inactive”.
For `CN1c2ccc([N+](=O)[O-])cc2C(C)(C)C12C=Cc1cc(C(=O)O)ccc1O2` (stereo not drawn), the Potency was “inactive”.
With `Cc1ccc2c(c1)C(O)(CC(=O)c1cccnc1)C(=O)N2` (stereo not drawn) the Potency was “inactive”.
For `c1csc(-c2nnc(COc3ncnc4sccc34)o2)c1`, the Potency was “inactive”.
For `C#CCN1CC(C)/C(=N/O)CC1C` (stereo not drawn), the Potency was “inactive”.
In the case of `CC(=O)OCC(=O)C1CCC2C3CCC4=CC(=O)CC[C@@]4(C)C3CC[C@]12C` (stereo partly drawn), the Potency was “inactive”.
With `Cn1c(=O)c2c(nc(NCCc3ccccc3)n2Cc2ccccc2)n(C)c1=O` the Potency was 4.11 µM (active).
For `CCOC(=O)CC1(NC(=O)c2cc(COc3cncc(Cl)c3)on2)CCCCC1`, the Potency was 20.6 µM (active).
In the case of `Cn1c(SCC(=O)NC2CCCCC2)nnc1-c1cc2ccccc2o1`, the Potency was “inactive”.
With `COCCCNC(=O)Cn1c(=O)n(Cc2ccccc2Cl)c(=O)c2cc(OC)c(OC)cc21` the Potency was “inactive”.
In the case of `Nc1c(C(=O)O)cnn1-c1ccccc1`, the Potency was “inactive”.
With `O=c1c2ccccc2nc2n1C(CSc1ccc(F)cc1)CN2` (stereo not drawn) the Potency was “inactive”.
In the case of `CCOC(=O)c1ccccc1C(=O)N1CCOCCOCCOCC1`, the Potency was “inactive”.
For `COc1ccc(OCC(=O)N2CCN(C(=O)c3cccs3)CC2)cc1`, the Potency was “inactive”.
In the case of `O=C1CCC(Cc2ccccc2)N1` (stereo not drawn), the Potency was “inactive”.
In the case of `COc1cc(SC)ccc1C(=O)NNC(=O)C1COc2ccccc2O1` (stereo not drawn), the Potency was “inactive”.
For `Cc1ccc(C)c(NC(=O)C(c2ccccc2)N2CCN(CC(=O)NC3CC3)CC2)c1` (stereo not drawn), the Potency was “inactive”.
For `O=C(c1cc2ccccc2o1)N1CCN(c2cccc(C(F)(F)F)c2)CC1`, the Potency was “inactive”.
For `CC(=O)c1ccc(NC(=O)C2CCCN2S(=O)(=O)c2cccs2)cc1` (stereo not drawn), the Potency was “inactive”.
For `CN1CCNC(=O)C1CC(=O)N1CC=C(c2ccc(F)cc2)CC1` (stereo not drawn), the Potency was “inactive”.
For `CCCCC(=O)NC(c1ccc(OC)c(OC)c1)c1ccc2cccnc2c1O` (stereo not drawn), the Potency was 3.26 µM (active).
In the case of `Cc1cc(C(=O)N2CCN(c3ccccn3)CC2)c(C)o1`, the Potency was 12.6 µM (active).
For `COc1ccc(NS(=O)(=O)c2cccc3nsnc23)cc1Cl`, the Potency was “inactive”.
For `O=C1CN(C(=O)Nc2ccccc2C(F)(F)F)C(c2ccccc2)c2c(sc3c2CCCC3)N1` (stereo not drawn), the Potency was 18.4 µM (active).
With `CCCCOc1ccc(NC(=O)c2cc3c(n(-c4ccc(Cl)cc4)c2=O)CCCC3=O)cc1` the Potency was “inactive”.
With `COc1ccc(CNC(=O)c2cc3c(=O)[nH]c4ccccc4c3s2)cc1` the Potency was “inactive”.
With `O=C(Nc1nnc(C2CC2)s1)C1=NN(C2CCS(=O)(=O)C2)C(=O)CC1` (stereo not drawn) the Potency was “inactive”.
With `CC1CCCN(CC(O)COCc2ccccc2)C1` (stereo not drawn) the Potency was “inactive”.
For `CCOc1ccc(C2C(C(=O)O)c3ccccc3C(=O)N2CCN2CCOCC2)cc1` (stereo not drawn), the Potency was “inactive”.
For `O=S1(=O)CCN(Cc2ccccc2Cl)CC1`, the Potency was “inactive”.
For `O=C(Nc1nc2c(F)cc(F)cc2s1)C1COc2ccccc2O1` (stereo not drawn), the Potency was “inactive”.
With `C=CCn1c(SCC(=O)NCCCO)nc2sc3c(c2c1=O)CCC3` the Potency was “inactive”.
For `COc1ccc(CNC(=O)CCC(=O)Nc2nnc(C(C)C)s2)cc1`, the Potency was “inactive”.
In the case of `CCOc1ccccc1N1C(=O)CC(Sc2nccc(C)n2)C1=O` (stereo not drawn), the Potency was 20.6 µM (active).
In the case of `Cc1cc(C)cc(OCC(=O)Nc2nc3ccc([N+](=O)[O-])cc3s2)c1`, the Potency was “inactive”.
With `CCC(C)[C@H]1COCCS(=O)(=O)N1Cc1ccc(C)cc1` (stereo partly drawn) the Potency was “inactive”.
In the case of `O=C(Cn1c(-c2cscn2)nc2ccccc21)Nc1ccc(Cl)cc1`, the Potency was 20.6 µM (active).
For `CCOc1ccccc1NC(=O)C1=C(C)Nc2ncnn2C1c1ccc(NC(C)=O)cc1` (stereo not drawn), the Potency was “inactive”.
With `CC(C)c1ccc(S(=O)(=O)N2CCC3(CC2)OCCO3)cc1` the Potency was “inactive”.
With `Cc1cc(C)nc(NS(=O)(=O)c2ccc(N3C(=O)C4CCCCC4C3=O)cc2)n1` (stereo not drawn) the Potency was “inactive”.
In the case of `CC(=O)c1nnn(-c2ccc(Cl)cc2C#N)c1C`, the Potency was “inactive”.
For `CC(=O)c1cnc(-c2ccccc2)s1`, the Potency was “inactive”.
For `O=C(O)c1ccc2c(=O)n3c(nc2c1)/C(=C/c1ccc(Cl)c([N+](=O)[O-])c1)CC3`, the Potency was “inactive”.
With `CCCC(=O)N1c2ccc(-c3csc(N)n3)cc2CC1C` (stereo not drawn) the Potency was “inactive”.
For `CCCOC(=O)Nc1ccccc1C(N)=O`, the Potency was “inactive”.
With `O=[N+]([O-])c1cccc(/C=N/Nc2ncc(Br)cn2)c1` the Potency was “inactive”.
With `O=C(Oc1ccc2c(c1)CCC2)N1CCOCC1` the Potency was “inactive”.
For `Cc1cccc(N2CCN(C(=O)c3cccc(S(=O)(=O)N4CCc5ccccc5C4)c3)CC2C)c1` (stereo not drawn), the Potency was 7.31 µM (active).
With `C=C(C)C1CC=C(C)/C(=N/NC(=O)CCCNc2cccc(C)c2)C1` (stereo not drawn) the Potency was “inactive”.
For `CC(Oc1ccccc1)C(=O)Nc1c2c(nn1-c1ccccc1)CS(=O)C2` (stereo not drawn), the Potency was “inactive”.
For `CCN(Cc1ccncc1)C(=O)CCc1ccccc1`, the Potency was “inactive”.
For `O=C(Nc1ccccc1C(=O)N1CCOCC1)C1CCC(=O)N1C1CCCC1` (stereo not drawn), the Potency was “inactive”.
With `CC(Oc1ccccc1F)C(=O)NN` (stereo not drawn) the Potency was “inactive”.
For `CC(=O)c1ccccc1NC(=O)CC1(CC(=O)O)CCCCC1`, the Potency was “inactive”.
For `Clc1cc(NC2CCCCC2)ncn1`, the Potency was “inactive”.
For `N#Cc1ccc(CSc2nnc3ccccn23)cc1`, the Potency was “inactive”.
For `COc1cccc(C(=O)NC2=NC(c3ccc(N(C)C)cc3)CC(=O)N2)c1` (stereo not drawn), the Potency was “inactive”.
For `COc1ccccc1CCNC(=O)c1cnccn1`, the Potency was “inactive”.
For `C=CCn1cc(Cl)cc(C(=O)Nc2ccccc2)c1=O`, the Potency was “inactive”.
For `COc1ccc([N+](=O)[O-])cc1NC(=O)CC1SC(=Nc2cccc(C)c2C)N(/N=C(\C)c2ccc(C)cc2)C1=O` (stereo not drawn), the Potency was “inactive”.
For `Cc1ccc(NC(=S)N2CCCC(c3ccccc3)=N2)cc1`, the Potency was “inactive”.
With `CCCNC(=O)c1onc(CSc2ccc(F)cc2)c1C(=O)NC(C)C` the Potency was “inactive”.
For `O=C(CNC(=O)c1cc(=O)[nH]c2ccccc12)Nc1ccc(F)c(F)c1`, the Potency was “inactive”.
In the case of `CCc1ccc(NC(=O)C2CCCN2S(=O)(=O)c2ccc3nc(-c4ccccc4)[nH]c3c2)cc1` (stereo not drawn), the Potency was 23.1 µM (active).
In the case of `CNS(=O)(=O)c1cnccc1N1CCN(c2cccc(C)c2)CC1`, the Potency was “inactive”.
In the case of `O=P(O)(CP(=O)(c1ccccc1)c1ccccc1)c1ccccc1`, the Potency was “inactive”.
With `c1ccc(-c2cc(-c3nnc4sc(-c5ccccn5)nn34)[nH]n2)cc1` the Potency was 13 µM (active).
With `Cc1oc2cc(Br)c(O)c(Br)c2c1C(=O)c1ccccc1` the Potency was “inactive”.
For `COc1cccc2cc(C(=O)N3CCN(C(=O)c4ccccc4)CC3)c(=O)oc12`, the Potency was “inactive”.
In the case of `O=C(CN1C(=O)c2ccccc2C1=O)NCc1ccc(C(=O)O)cc1`, the Potency was “inactive”.
For `C=CCC(Nc1ccccc1)c1cccc(OC)c1OC` (stereo not drawn), the Potency was “inactive”.
For `COC(=O)C1=C(C)Nc2ncnn2C1c1ccco1` (stereo not drawn), the Potency was “inactive”.
For `O=C(Nc1ccccc1)c1ccccc1Br`, the Potency was “inactive”.
With `COc1ccc(C(C)(O)c2nc(-c3ccc(C)c(C)c3)cs2)cc1` (stereo not drawn) the Potency was 18.4 µM (active).
With `Cc1cccc(Nc2cc(C)nc(-n3nc(C)cc3C)n2)c1` the Potency was 3.26 µM (active).
For `CCC(CC)C(=O)Nc1ccc(S(=O)(=O)Nc2nccs2)cc1`, the Potency was “inactive”.
With `Cc1ccc2nc(COc3ccc(NC(=O)COc4ccccc4F)cc3)cc(=O)n2c1` the Potency was “inactive”.
For `COCCCNC(=S)NNC(=O)C(O)(c1ccccc1)c1ccccc1`, the Potency was “inactive”.
For `CCNC(=O)C1CCCN(C(=O)c2ccc(OC)cc2OC)CC1` (stereo not drawn), the Potency was “inactive”.
For `C/C(=N\N(C)C)c1ccc(OCCOc2ccc([N+](=O)[O-])cc2)cc1`, the Potency was 25.9 µM (active).
In the case of `CCOC(=O)c1c(NC(=O)CSc2nnc(C)c(=O)[nH]2)sc2c1CCC2`, the Potency was “inactive”.
With `O=C(C1=C(O)C(=O)N(Cc2ccccc2)C1c1cccnc1)c1ccco1` (stereo not drawn) the Potency was “inactive”.
With `Cc1c(C(=O)NCC2CCCN(C)C2)cnn1-c1nccc(-c2ccco2)n1` (stereo not drawn) the Potency was “inactive”.
In the case of `Cc1nn(C)c(Oc2ccccc2)c1[N+](=O)[O-]`, the Potency was “inactive”.
With `Cc1c(C)c2c(OCC(=O)N[C@@H](C(=O)O)c3ccccc3)cc3c(c2oc1=O)CCC(C)(C)O3` the Potency was “inactive”.
In the case of `CCCCC/C=C/C1=CC(=O)C[C@H](c2ccc(Cl)cc2)C1`, the Potency was “inactive”.
In the case of `O=C(CN1C(=O)c2ccccc2S1(=O)=O)N1CCc2ccccc21`, the Potency was “inactive”.
In the case of `Nc1nonc1-n1nnc(C(=O)N/N=C/c2ccc(Cl)cc2)c1-c1ccc2c(c1)OCO2`, the Potency was “inactive”.
For `ClC/C=C/C[n+]1ccccc1Cl`, the Potency was “inactive”.
For `O=C(/C=C/Sc1ncn[nH]1)c1ccc(Cl)cc1`, the Potency was 2.59 µM (active).
In the case of `CCOC(=O)C1CCN(C(=O)c2ccc3c(=O)n4nc(Nc5ccccc5CC)sc4nc3c2)CC1`, the Potency was 10.3 µM (active).
In the case of `Cc1ccc(S(=O)(=O)NCC(=O)Nc2ccc3c(c2)OCCO3)cc1`, the Potency was “inactive”.
In the case of `CC(C)C[C@H]1CN=C(Nc2ccccc2)N1CC1CCCCC1`, the Potency was 16.4 µM (active).
For `Cc1noc(C)c1COC(=O)COc1ccc(-c2ccccc2)cc1`, the Potency was “inactive”.
In the case of `COc1cc(C)c(S(=O)(=O)N2CCOCC2)c(C)c1C`, the Potency was “inactive”.
With `COc1ccc(-c2cc(C(=O)Nc3sc4c(c3C(N)=O)CCCC4)no2)cc1` the Potency was “inactive”.
For `COc1ccc(OC)c2[nH]c(=O)c(CCNC(=O)C(=O)c3c[nH]c4ccccc34)cc12`, the Potency was 7.31 µM (active).
With `CN(C)CCCN(C(=O)c1ccc(S(=O)(=O)N2CCCCCC2)cc1)c1nc2ccc(Br)cc2s1` the Potency was 18.4 µM (active).
With `Cc1cc(NC(=O)c2cccc(N3C(=O)CCC3=O)c2)no1` the Potency was “inactive”.
For `CC1=CC2=NC(=O)/C(=C/c3coc4ccccc4c3=O)C(=N)N2O1`, the Potency was “inactive”.
With `O=C(/C=N/O)Nc1ccccc1` the Potency was “inactive”.
For `CCCOc1ccc(F)cc1-c1cc(C(=O)Nc2ccc(F)c(Cl)c2)[nH]n1`, the Potency was 16.4 µM (active).
